# Test results: ChEMBL document CHEMBL3988442, “University of Dundee, Small-Polar-MMV Screening Library” (2021)
# In all, about 48,000 compounds went through this assay and about 13,000 (27%) showed an effect of 50% or more. The list shows a part of the results.
# Test system: Wolbachia pipientis
# Experiment: Anti-Wolbachia Cell-Based Screen
# Format: functional
# Design: scale not given: in the data most compounds retested in dose-response had high values
# Conditions: 5 µM
row,Compound,Percent Effect
1,Cc1ncsc1C(=O)NCCn1nc2ccccn2c1=O,-10.37%
2,COCCCN(C(=O)c1ccc(-n2ccnc2)cc1)C1CCN(C)CC1,-6.688%
3,CCOc1cccc2c1OCC(=O)N(c1ccc3c(c1)OCO3)C2,112.1%
4,COc1c(CNC2CCc3cc(C)ccc32)c(C)nn1C (configuration not stated),196.3%
5,CCOc1ncccc1C(=O)N1CCCC(n2nc(C)nc2C)C1 (configuration not stated),-3.094%
6,CCOCC1CC2(CCN(C(=O)c3ccccc3F)CC2)CO1 (configuration not stated),-17.98%
7,O=C(C1CCC1)N1CCC2(CCCN2CC2CC2)CC1.O=C(O)C(F)(F)F,90.77%
8,c1cnn(C2CN(Cc3noc(C4CC4)n3)C2)c1,20.24%
9,CC(C)C(=O)N1CCN(Cc2cc(-c3ccncc3)nn2C)CC1,-9.87%
10,Cc1ccc(CNC2(Cc3cc(-c4cccc(O)c4)on3)COC2)o1,-8.459%
11,COc1cc(C)c(C(C)NC(=O)Nc2nnc(C)s2)cc1OC (configuration not stated),-2.297%
12,N#Cc1ccc(F)c(CN(CC(=O)N2CCCC2)CC2CCCO2)c1 (configuration not stated),-8.762%
13,CCn1cc(CN2CCCC(CO)(CCc3ccccc3)C2)c(C)n1 (configuration not stated),-0.5849%
14,CC(C)OCc1cccc(NC(=O)N(C)Cc2ncnn2C)c1,-5.342%
15,O=C1NCC(C(=O)Nc2ncc(Cc3ccccc3F)s2)N1 (configuration not stated),80.55%
16,N[C@@H]1CC[C@H](C(=O)NCCn2cc(Cl)cn2)C1,-5.887%
17,CC(C)c1noc(-c2cccc(OCC(N)=O)c2)n1,109.4%
18,Cc1cc(-c2cnn(C)c2)ccc1OCC(N)=O,1.914%
19,COCc1ccc(CNc2cncc(-n3cccn3)n2)cc1,105.5%
20,COc1ccc(-c2ccc(C(=O)O)c(F)c2)c(F)c1,-9.144%
21,CCS(=O)(=O)N1CCOC2(CCCN(c3cnccn3)C2)C1.O=C(O)C(F)(F)F (configuration not stated),-12.03%
22,CNc1cc(C2CN(Cc3cccnc3NC)CCO2)nc(C)n1 (configuration not stated),96.43%
23,CN(Cc1ccsc1)C(=O)c1cc(S(=O)(=O)N(C)C)ccc1Cl,5.417%
24,CC(C)N1CCC(C(=O)N(C)CC(=O)c2ccc(O)cc2)CC1,-30.04%
25,c1ccc2c(Cc3nnc([C@H]4CCNC4)o3)c[nH]c2c1,-7.413%

row,Compound,Percent Effect
1,O=C(O)C(F)(F)F.O=C(c1ccncc1)N1CCc2ncnc(C3CC3)c2CC1,-7.83%
2,CN1CC(=O)N(c2ccccc2)Cc2c(NC3CC3)ncnc21,112.7%
3,CC(NC(=O)NCC1(c2ccc(F)cc2)CCC1)c1nncn1C (configuration not stated),-3.695%
4,CCC(=O)N1CCc2c(O)nc(C3CCCCN3C(=O)C3CC3)nc2C1 (configuration not stated),88.1%
5,CCc1ccc(CNC(=O)CCc2nnc(-c3ccc(C)s3)o2)nc1,18.56%
6,O=C(NCCc1ccn(-c2ccc(F)cc2)n1)C1CCCOC1 (configuration not stated),-15.61%
7,Cc1ccc2cccc(C(=O)NCCOCC3CC3)c2n1,4.026%
8,COc1cccc(S(=O)(=O)NC(=O)COC2CCCC2)c1,0.104%
9,Cc1ccn(-c2ccc(C(=O)N3CCCC(C(N)=O)C3)cc2)n1 (configuration not stated),-6.024%
10,CN(Cc1ccccn1)C(=O)Nc1cc(C(F)(F)F)c[nH]c1=O,11.49%
11,Cc1cnc(C(=O)N2CC[C@H]3[C@@H]2CCC(=O)N3c2cccnc2)cn1.O=C(O)C(F)(F)F,0.08604%
12,CN(C)C(=O)Cc1ccccc1NCc1cc(C#N)ccc1F,6.834%
13,CCCN1CCC(CC(=O)N(C)CC(=O)c2ccc(O)cc2)CC1,-25.77%
14,COc1ccccc1C(O)Cn1cc(C(=O)NCC2CC2)nn1 (configuration not stated),-12.95%
15,COc1ccc(CN2CC[C@@H]3[C@H]2CCC(=O)N3c2cnn(C)c2)cc1.O=C(O)C(F)(F)F,83.34%
16,COc1cc(CN2CCCC(Nc3cccc(F)c3)C2)cc(OC)c1O (configuration not stated),11.19%
17,CCOCC(=O)N1Cc2nccn2CC(CN(C)C)C1 (configuration not stated),110.3%
18,O=C(NCC(F)(F)F)C1CSCN1S(=O)(=O)c1ccc(F)cc1 (configuration not stated),3.931%
19,Cc1cc(C)c2c(c1)C(NC(=O)CSc1nnc[nH]1)CCO2 (configuration not stated),8.701%
20,CC(C)CNC(=O)c1ccc(NC(=O)NC(C)C)cc1Cl,-2.856%
21,CN(C)CC(=O)N1Cc2nnn(C)c2C(COCc2ccccn2)C1.O=C(O)C(F)(F)F.O=C(O)C(F)(F)F (configuration not stated),6.818%
22,Cc1ncc2c(n1)CCN(Cc1nc3ccccc3o1)C2,7.952%
23,Cc1cccc(N2CCN(CCC(=O)NCc3ccc(C)s3)CC2)c1,3.46%
24,CCN(Cc1noc(C)n1)C(=O)CCc1scnc1C,1.92%
25,Clc1ccc(CN2CCCC(Cn3cncn3)C2)c2ncccc12 (configuration not stated),-4.031%

row,Compound,Percent Effect
1,O=C(COCc1ccccc1)N1CCCC1c1noc(C2CC2)n1 (configuration not stated),106.9%
2,CC(C)[C@H]1CN(C(=O)CC2CCC2)C[C@@H]1N(C)C,88.21%
3,Cc1n[nH]c(C2CN(Cc3nnc(C4CC4)n3C)CCO2)n1 (configuration not stated),1.096%
4,Cc1ccccc1CSc1nc(=O)n(CCO)c2c1CCC2,18.09%
5,N[C@H]1CN(S(=O)(=O)N2CCCC2)C[C@@H]1c1ccccc1,-9.902%
6,c1cc2c(cc1CN1CCN(Cc3noc(C4CC4)n3)CC1)OCO2,111.2%
7,Cc1occc1C(=O)N1CCC2(CCN(Cc3nccs3)CC2)C1,13.46%
8,Cn1c(CN2CCOCC2)cc(=O)c(O)c1CN1CCCCC1,117.1%
9,NS(=O)(=O)c1ccc(F)c(C(=O)NCCSC2CCCCC2)c1,-0.4963%
10,Cc1ccccc1C1(CNC(=O)c2cccc(S(C)(=O)=O)c2)CC1,2.045%
11,Cc1csc(CN2C[C@@H]3COC[C@]3(COCC(=O)N(C)C)C2)n1.O=C(O)C(F)(F)F,103.7%
12,CC(C)(C)c1ncc(CNCC2CCCN2c2cccnn2)s1 (configuration not stated),130.1%
13,Cc1[nH]ccc1C(=O)N[C@H]1CN(S(C)(=O)=O)C[C@@H]1C1CC1,3.151%
14,COCc1noc(CNc2nc(C3CCCC3)nc3c2CCNCC3)n1,-2.329%
15,O=C(NCc1ccc(-c2ccn[nH]2)cc1)N1CCC(N2CCCC2)C1 (configuration not stated),1.692%
16,Cc1ccsc1C1CCCCCN1Cc1cn(C)nc1C (configuration not stated),87.45%
17,c1cc(CN2CCCC(c3noc(C4CC4)n3)C2)no1 (configuration not stated),4.824%
18,CN(C)CCN(C)S(=O)(=O)Cc1ccc(Br)cc1,-1.249%
19,CCC(=O)N1CCN(Cc2cc(-c3ccncc3)nn2C)CC1,-2.828%
20,CCc1ccc(S(=O)(=O)N2CCCC3(CCCN3S(C)(=O)=O)C2)cc1 (configuration not stated),114.6%
21,CC(C)(O)c1cn(C2CCN(C(=O)CCC3CCCC3)CC2)nn1,7.362%
22,Cc1ccc(CN2CCC[C@]3(C(=O)O)CN(C)C[C@@H]3C2)s1.O=C(O)C(F)(F)F.O=C(O)C(F)(F)F,119.8%
23,CN(Cc1cc(C(C)(C)C)n[nH]1)C(=O)c1ccccc1C1CCNC1 (configuration not stated),27.35%
24,Cc1noc(C)c1CC(=O)N1CCCC(c2noc(C(C)C)n2)C1 (configuration not stated),-25.9%
25,Cc1cccc(C)c1CCNC(=O)N1CCCC2(C1)OCCO2,-0.05309%

row,Compound,Percent Effect
1,Cc1ccc(C(=O)N2C[C@H](NS(C)(=O)=O)[C@@H](C(C)C)C2)cc1F,7.707%
2,Cc1cc(Nc2ccc3c(c2)CC(=O)N3)nc(C(C)C)n1,5.406%
3,COc1ccc(CN(C(=O)C(C)C)c2cnn(C)c2)c(OC)c1,-18.73%
4,CC(C)CCC(=O)N1CCN(c2ncnc3nc(N)ccc23)CC1,-4.213%
5,O=C(c1ccnnc1)N1C[C@@H](OCC2CCOCC2)[C@H]2OCCC[C@H]21,-2.354%
6,Cc1nc(C)n(CC2CCCN2CCOc2ccc(C#N)cc2)n1 (configuration not stated),-3.46%
7,COCCN1CCCC2(CCN(c3cc(C)c(C#N)c(C)n3)C2)C1=O (configuration not stated),99.04%
8,COCCC(=O)N1CCCC1c1nccnc1Nc1ncccn1 (configuration not stated),132.2%
9,CN(C)C(=O)N[C@@H]1CN(C2CCOCC2)[C@@H]2CCCO[C@@H]21.O=C(O)C(F)(F)F,-11.3%
10,Cc1ccccc1C(C(=O)N(C)Cc1cnn(C)c1)N(C)C (configuration not stated),-13.96%
11,Cn1cc(N2CC3(CCN(CC4CCOCC4)CC3)OCC2=O)cn1.O=C(O)C(F)(F)F,-12.75%
12,c1ccc(CN2CCC(NCCc3ccc4c(c3)CCO4)CC2)nc1,2.392%
13,CN(C)C(=O)COC[C@]12COC[C@H]1CN(CCc1ccccc1)C2.O=C(O)C(F)(F)F,103%
14,Cc1noc(C)c1CC(=O)N1CCCC(Cn2ccnc2C)C1 (configuration not stated),108.2%
15,CN(C1CCCCC1)S(=O)(=O)NC1CCCN(c2ncccn2)C1 (configuration not stated),-0.1008%
16,CN(CC1CCCCO1)c1nncc(-c2cccc(F)c2)n1 (configuration not stated),-2.947%
17,CS(=O)(=O)N1CC2(CCN(C3CCCCC3)C2)Cc2ccccc21 (configuration not stated),120%
18,CN(C)Cc1cc(=O)n2c(n1)CN(C(=O)Cc1cccs1)CCC2.O=C(O)C(F)(F)F,4.562%
19,Cc1ccc(CN2CCOC3(COCCN(S(C)(=O)=O)C3)C2)o1.O=C(O)C(F)(F)F (configuration not stated),-4.149%
20,O=C(O)C(F)(F)F.c1cc(CN2CCCn3cnc(COCC4CC4)c3C2)co1,3.975%
21,COC(=O)C1CCN(C(=O)c2ccc(C)c(NS(C)(=O)=O)c2)CC1,-2.362%
22,COC(=O)C(c1cc(F)ccc1F)N(C)C(=O)c1csnn1 (configuration not stated),3.05%
